TTR transcr act – activators of transthyretin transcription; activation, % at 16.7 µM; SH-SY5Y TTR promoter Gaussia luciferase, luminescence; 100% = recombinant luciferase protein wells; actives 1.3% (n = 92,000);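 active = activation above the mean of all tested compounds plus 3 SD, cut at about 9.5% in these data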;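 also: cells exposed to compounds for one day before reading; 0% = median of all test compound wells on the plate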
HuH7 TTR inh – counter-screen for TTR activators: TTR transcription inhibitors in HuH7 cells; shares compounds with TTR transcr act; HuH7 TTR promoter-Gaussia luciferase reporter, luminescence; inhibition, % at 16.7 µM; actives 4% (n = 1,100);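 active = average inhibition above the solvent-only control wells' mean plus 3 SD, cut at about 15% in these data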;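 also: 0% = cells with DMSO only and 100% = cells with inhibitor control FD; inhibitors lower well luminescence so higher value means more inhibition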
TTR act confirm – human TTR transcription activation, confirmation | shares compounds with TTR transcr act | SHSY5Y TTR promoter Gaussia luciferase, luminescence; 100% = purified Lucia enzyme wells, no cells | activation, % at 16.7 µM | 1,100 tested, under 10 active | AID 1117280;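 active = mean activation above a set limit taken from the earlier primary screen, cut at about 11% in these data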;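 also: 0% = DMSO-treated cells and 100% = recombinant Lucia luciferase without cells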
* marks the source's active call; other numbers are inactive results. The full list was thinned out, with hits kept by preference.

SMILES	TTR transcr act	others
COC(=O)c1ccc2nc(C3CCCCC3)c(Cc3ccccc3)n2c1	14*	HuH7 TTR inh=14;TTR act confirm=-1
COc1ccc(-c2cc(C(=O)Nc3cc(C)nn3-c3ccccc3)no2)cc1OC	1
COc1cccc(OCCn2cccc2/C=C2/C(=N)N3OC(C)=CC3=NC2=O)c1	2
COc1cccc(CNc2ccc(F)c(Cl)c2)c1O	13*	HuH7 TTR inh=-13;TTR act confirm=0
O=C(CCC1=NS(=O)(=O)c2ccccc2N1)NC1CCCCCCC1	-1
CCCN1CNc2c(c(=O)[nH]c(=S)n2CCc2cccc(Cl)c2Cl)C1	2
O=C(Nc1ccc(Br)cc1)OCCN1CCCC12CCC(c1ccccc1)CC2 (configuration not stated)	-1
O=C(c1cccnc1)N1CCC(Oc2ccc(C(=O)N3CCCCO3)cc2)CC1	1
N#Cc1ccc(NC(=O)NN2CCCCCC2)cc1	5
C[C@H](CO)N1C[C@H](C)[C@@H](CN(C)C(=O)C2CC2)OCc2cnnn2CCCC1=O	0
N/C(=N\OC(=O)c1ccc(F)cc1)c1ccccc1	0
CCCCCn1c(=S)[nH]c2cc(C(=O)N3CCCC3)ccc2c1=O	10*	HuH7 TTR inh=2;TTR act confirm=2
CC1CCCCC1NC(=O)C1CCN(c2c3c(nc4ncnn24)CCC3)CC1 (configuration not stated)	0
Cc1ccc(C(=O)OCC(=O)NCc2ccc(Cl)cc2Cl)o1	0
COC(=O)[C@]12C[C@H](CC(=O)NCC34CC5CC(CC(C5)C3)C4)C(=O)N(Cc3cccc4ccccc34)C1=C[C@H](C(C)C)O[C@@H]2C1CC1	-1
O=C1CCN(c2ncccc2[N+](=O)[O-])CC1	12*	HuH7 TTR inh=-2;TTR act confirm=-1
COc1ccc(C(C)NC(=O)C2CCN(CCCc3ccccc3)CC2)cc1OC (configuration not stated)	-1
COc1cccc2cc(C(C)N(CCCN3CCOCC3)C(=S)Nc3ccccc3C)oc12 (configuration not stated)	14*	HuH7 TTR inh=-6;TTR act confirm=-1
CCOc1cc2[nH]c(=S)n(CCCOC)c(=O)c2cc1OCC	0
CC(=O)N1CCN(S(=O)(=O)c2ccc(S(=O)(=O)NC3CCCCC3)cc2)CC1	0
COCCN(CC(=O)NCC1CCCO1)C(=O)CCC(=O)Nc1cc(C)ccn1 (configuration not stated)	0
O=c1c2cc3cc4c(cc3nc2ncn1Cc1cccnc1)OCO4	18*	HuH7 TTR inh=-10;TTR act confirm=2
COc1cc(C2(c3ccc(O)c(OC)c3)C(=O)N(C)c3ccc(C)cc32)ccc1O	1
CC(=O)COc1ccc2c(C)c(C)c(=O)oc2c1	14*	HuH7 TTR inh=-9;TTR act confirm=8
O=C(O)CNS(=O)(=O)c1cccc(Cl)c1	15*	HuH7 TTR inh=-11;TTR act confirm=4
SMILES	TTR transcr act	others
Cn1c2ccccc2c2ncn(Cc3ccco3)c(=O)c21	-1
COc1cccc(C(O)c2nccn2Cc2ccccc2)c1OC (configuration not stated)	1
CC[C@]12c3[nH]c4cc(-c5ccco5)ccc4c3CCN1C(=O)[C@@H](CC(=O)NCCCn1ccnc1)C[C@@H]2C(=O)N1CCN(C(=O)C2CC2)CC1	5
C/C(=N\NC(=O)CSc1nc(C)cc(C)n1)c1cccs1	0
O=C(CCS(=O)(=O)c1ccc(Cl)cc1)N1CCN(c2ccc(F)cc2)CC1	1
COc1cccc(OC)c1NC(=O)OC1CCC12CCC(c1ccccc1)CC2 (configuration not stated)	1
COc1ccc(C(=O)COc2nc(C)cc(C)c2C#N)cc1	7
O=C(CSc1cccc[n+]1[O-])Nc1cc2c(cc1Cl)C(=O)c1ccccc1C2=O	-2
O=C(CC(=O)c1ccccc1)Nc1cc([N+](=O)[O-])ccc1Cl	3
O=c1[nH]nc(Cc2ccc(Cl)cc2Cl)c2ccccc12	-2
CCCCn1nnnc1C(c1cccs1)N1CCN(C/C=C/c2ccccc2)CC1 (configuration not stated)	0
CCCCCCCCN1C(=O)[C@@H](CC(=O)N2CCCCC2)C[C@@]2(C(=O)OC)C1=C[C@H](C(C)C)O[C@@H]2C1CC1	0
Nc1ccc2c3c(ccc([N+](=O)[O-])c13)CC2	1
CCCCNC(=O)C1(C)CCCCN1C(=O)c1cc(C)n(C(C)(C)C)n1 (configuration not stated)	-1
COCC1CCN(C(=O)C2CCC(=O)N(CCc3cccc(F)c3)C2)CC1 (configuration not stated)	0
CCCn1c(SCC(=O)N2CCCc3ccccc32)nnc1-c1ccccn1	0
CC(C)CC1NC(=O)N(CC(=O)Nc2cc([N+](=O)[O-])ccc2F)C1=O (configuration not stated)	4
COc1ccc(Sc2nnc(-c3ccccc3)cc2C#N)cc1	10*	HuH7 TTR inh=2;TTR act confirm=-1
c1ccc2c(C3OCC4(CCCCC4)CO3)cccc2c1	0
CCN(CC)CCNC(=O)c1[nH]c2ccc(OCc3ccccc3)cc2c1C	-2
CC1(C)CC(=O)C(C=NCCN2CCN(C(=S)NC3CCCCC3)CC2)=C(O)C1	2
NC1=NC(=O)/C(=C/c2ccccc2OCC(=O)Nc2ccc(F)cc2)S1	9.9*	HuH7 TTR inh=5;TTR act confirm=0
COCCOC(=O)N(C)C[C@@H]1OCCCC[C@H](C)Oc2ccc(NC(=O)Nc3ccccc3)cc2C(=O)N([C@@H](C)CO)C[C@H]1C	2
O=C(Nc1c(Cl)cccc1Cl)C1CCN(C(=O)c2cccs2)CC1	3
COc1ccc(-c2nc(-c3ccncc3)no2)cc1OC	0
SMILES	TTR transcr act	others
CCCOc1ccc(N2C(=O)CC(N(CCOC34CC5CC(CC(C5)C3)C4)C(C)=O)C2=O)cc1 (configuration not stated)	1
O=C1C(Cl)=C(O)C2(Cl)C(Cl)=C(Cl)C12Cl (configuration not stated)	3
CC1(C(=O)Nc2ccc3c(c2)OCCO3)CCC(=O)N1CC(F)(F)F (configuration not stated)	-2
CC(C)CC1(C)NC(=O)N(CC(=O)Nc2ccc3c(c2)CCC3)C1=O (configuration not stated)	11*	HuH7 TTR inh=-26;TTR act confirm=1
COc1cccc(C(=O)N2CCn3c2nc2ccccc23)c1	-2
CCc1cccc(NC(=O)CCS(=O)(=O)c2ccc(Br)cc2)c1	0
Cc1ccc(S(=O)(=O)N(C)C[C@H]2Oc3cc(Br)ccc3S(=O)(=O)N([C@H](C)CO)C[C@@H]2C)cc1	6
Cc1cc(C)nc(SCCC(=O)Nc2cccc3ccccc23)n1	13*	HuH7 TTR inh=-10;TTR act confirm=2
O=C(Nc1cc(-c2ccccc2)[nH]n1)c1ccc(Cl)cc1	-3
O[C@H]1C[C@H](c2ccccc2)N(CC2CCCCC2)C[C@@H]1n1cc(-c2ccc(F)cc2)nn1	2
Cc1ccc(C(=O)Nc2cccc(-c3nc4ncccc4o3)c2)cc1	-1
OCCNc1c2ccccc2nc2ccccc12	16*	HuH7 TTR inh=-48;TTR act confirm=15*
